PubChem BioAssay (NCATS)
Results filed as inconclusive are left out. The source made the active and inactive calls. The call rests on the fitted dose curve; in most records, active means well fitted inhibition curve with a large enough effect; inconclusive means small, poorly fitted or top-dose-only effect; inactive means flat fitted curve, though single readings scatter. Peptide text beside a SMILES is read from it.

Tests used:
Assay in all cases: qHTS profiling for inhibitors of Plasmodium falciparum proliferation (AID 504749); further: nearly all actives have a fitted effect of over 60% in size
Details in all cases: P. falciparum in erythrocytes, SYBR Green DNA, 72 h; series mostly up to 28.7 µM
[1] = system: HB3
Procedure, shortened: (§1)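 P. falciparum-infected erythrocytes (0.3% parasitemia, 2.5% hematocrit final) were exposed to compounds for 72 h at 37 C in 5% CO2, then lysed with SYBR Green buffer overnight at room temperature; parasite DNA fluorescence was normalized to artemisinin and DMSO controls.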

[2] = system: ICS
Procedure, shortened: as §1

[3] = system: JCK
Procedure, shortened: as §1

[4] = system: N140
Procedure, shortened: as §1

[5] = system: P93_24
Procedure, shortened: as §1

[6] = system: P94_40
Procedure, shortened: as §1

[7] = system: PAD
Procedure, shortened: as §1

[8] = system: PC15
Procedure, shortened: as §1

[9] = system: PC26
Procedure, shortened: as §1

[10] = system: PC49
Procedure, shortened: as §1

Measured: Potency
Potency means the concentration at half of the fitted maximal effect.

Nc1cc(C(Cl)=C(Cl)Cl)c(S(N)(=O)=O)cc1S(N)(=O)=O
inactive: all assays above

Cc1nc2n(c(=O)c1CCN1CCC(c3noc4cc(F)ccc34)CC1)CCCC2
active: [2] 12600 nM
inactive: all other assays above

CCCCN(CCCC)CCC(O)c1cc2c(Cl)cc(Cl)cc2c2cc(C(F)(F)F)ccc12 (configuration not stated)
active: [1] 6.3 nM | [2] 0.6 nM | [3] 10000 nM | [4] 3.2 nM | [5] 5.6 nM | [6] 3.2 nM | [7] 4.5 nM | [8] 8.9 nM | [9] 10.2 nM

COc1ccc(C2(C#N)CCC(C(=O)O)CC2)cc1OC1CCCC1 (configuration not stated)
inactive: all assays above

CCCCCCCCCCCCCCCCCCCCCCO
inactive: all assays above

CC(C)[C@H](N)C(=O)OCCOCn1cnc2c(=O)[nH]c(N)nc21
inactive: all assays above

Cc1ncc([N+](=O)[O-])n1CC(C)O (configuration not stated)
inactive: all assays above

CN(C)C(=O)COC(=O)Cc1ccc(OC(=O)c2ccc(N=C(N)N)cc2)cc1
inactive: all assays above

CC1(C)CCC(C)(C)c2cc(NC(=O)c3ccc(C(=O)O)cc3)ccc21
inactive: all assays above

Nc1cccc2c1CN(C1CCC(=O)NC1=O)C2=O (configuration not stated)
inactive: all assays above

O=C(NCCO[N+](=O)[O-])c1cccnc1
inactive: all assays above

CCCc1cc(=O)[nH]c(=S)[nH]1
inactive: all assays above

CCC(C)(Oc1ccc(C2(c3ccc(OC(C)(CC)C(=O)O)cc3)CCCCC2)cc1)C(=O)O (configuration not stated)
inactive: all assays above

N=C(N=C(N)N)N1CCOCC1
inactive: all assays above

N[C@@H](Cc1cc(I)c(Oc2cc(I)c(O)c(I)c2)c(I)c1)C(=O)O
inactive: all assays above

Cc1cccc(C)c1OCC(=O)N[C@@H](Cc1ccccc1)[C@@H](O)C[C@H](Cc1ccccc1)NC(=O)[C@H](C(C)C)N1CCCNC1=O
active: [1] 7940 nM | [2] 891 nM | [3] 7940 nM | [4] 708 nM | [5] 1120 nM | [6] 2510 nM | [7] 891 nM | [8] 3980 nM | [9] 1900 nM | [10] 2000 nM

CCOc1cc(CC(=O)N[C@@H](CC(C)C)c2ccccc2N2CCCCC2)ccc1C(=O)O
inactive: all assays above

C[Se]CCC(N)C(=O)O (configuration not stated)
inactive: all assays above

CN1C(C(=O)Nc2ccccn2)=C(O)c2sccc2S1(=O)=O
inactive: all assays above

COC(=O)[C@H](Cc1ccccc1)NC(=O)[C@@H](N)CC(=O)O (H-Asp-Phe-OMe)
inactive: all assays above

C[C@]12CCC(=O)C=C1CC[C@@H]1[C@H]2[C@@H](O)C[C@@]2(C)[C@H]1CC[C@]2(O)C(=O)CO
inactive: all assays above

CNC[C@@H](O)[C@@H](O)[C@H](O)[C@H](O)CO
inactive: all assays above

CC(S)C(=O)NCC(=O)O (configuration not stated)
inactive: all assays above

Cc1cc2cc3c(C)cc(=O)oc3c(C)c2o1
inactive: all assays above

O=C(O)c1cccnc1Nc1cccc(C(F)(F)F)c1
inactive: all assays above

CS(=O)(=O)OCCCCOS(C)(=O)=O
inactive: all assays above

Clc1ccc(C(Cn2ccnc2)OCc2ccsc2Cl)c(Cl)c1 (configuration not stated)
active: [1] 3160 nM | [2] 1000 nM | [3] 5010 nM | [4] 2820 nM | [5] 2240 nM | [6] 4470 nM | [7] 1000 nM | [8] 4470 nM | [9] 3380 nM | [10] 4470 nM

CCN(CC)CCOc1ccc(Cc2ccccc2)cc1
inactive: all assays above

Nc1ccn([C@@H]2O[C@H](CO)[C@@H](O)C2O)c(=O)n1 (some centres not stated)
not listed: [9]
inactive: all other assays above

CCN(CCO)CCCC(C)Nc1ccnc2cc(Cl)ccc12 (configuration not stated)
active: [1] 1000 nM
not listed: [8]
inactive: all other assays above

O=C(O)c1cccc(-c2noc(-c3ccccc3F)n2)c1
inactive: all assays above

O=P(O)(O)C(O)(Cn1ccnc1)P(=O)(O)O
inactive: all assays above

CN(C)CCc1c[nH]c2ccc(Cn3cncn3)cc12
inactive: all assays above

CCCCc1ccc2nc(NC(=O)OC)[nH]c2c1
inactive: all assays above

C=CCc1cc(OC)c(O)c(C(=O)NCCO)c1
inactive: all assays above

Cn1c(NCCN(CCO)CCCc2ccc([N+](=O)[O-])cc2)cc(=O)n(C)c1=O
inactive: all assays above
